# High-throughput results: PubChem BioAssay, National Center for Advancing Translational Sciences (NCATS)
# In the library only some 9.5% were active in any assay of this set; here they are far more common.
# Pf growth 48h: Primary qHTS for delayed death inhibitors of the malarial parasite plastid, 48 hour incubation; P. falciparum luciferase growth in erythrocytes, 48 h; Potency, µM (doses to about 28.7 µM), for inactives: top-dose activity change, negative = inhibition, usual class: inhibitors; 310,000 compounds, 5.9% hits; AID 504832, 2011; active = well fitted inhibition curve with a large enough effect; inconclusive = small, poorly fitted or top-dose-only effect, or another doubt; inactive = no such curve, though single readings can be large or run the other way; also: % is scaled to controls: 0 for no effect and ±100 for the full control effect
#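 Read-out is firefly luciferase luminescence from an integrated reporter in P. falciparum, so falling signal marks reduced parasite growth. Infected erythrocytes were at 2% hematocrit and 0.1% parasitemia (final) in Albumax-supplemented RPMI 1640.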
# SARS PLP yeast: qHTS of Yeast-based Assay for SARS-CoV PLP. S. cerevisiae expressing SARS-CoV PLpro, growth rescue. Potency, µM (top dose mostly 32.9 µM), for inactives: at the top dose activity, positive = growth rescue, hits mostly activators. 330,000 compounds, 0.19% hits; also: 0% is about no effect; nearly all actives have a fitted effect of over 55% in size
# NS1 inh: qHTS Assay for Inhibitors of Influenza NS1 Protein Function | 270,000 compounds, 0.4% hits | Potency, µM (highest dose often 46.1 µM), inactives show at the top dose activity, positive = more growth; also: actives are rising curves; nearly all actives have a fitted effect of over 50% in size
#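 S. cerevisiae expressing influenza A NS1, grown in glucose, washed, then diluted 1:100 into pH 6.0 -URA galactose medium with 23 nl compound. Growth recovery read as OD600; NS1-free strain serves as control.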
# Pf growth 96h: Primary qHTS for delayed death inhibitors of the malarial parasite plastid, 96 hour incubation | P. falciparum luciferase reporter growth, 96 h | Potency, µM (highest dose often 28.7 µM), for the others: at the top dose activity change, negative = inhibition, hits mostly inhibitors | 320,000 compounds, 6.9% hits; active = well fitted inhibition curve with a large enough effect; inconclusive = small, poorly fitted or top-dose-only effect, or another doubt; inactive = no such curve, though single readings can be large or run the other way; also: % is scaled to controls: 0 for no effect and ±100 for the full control effect
#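 Two parasite generations (96 h, 37 C, 5% CO2) of compound exposure in infected erythrocytes (0.05% parasitemia, 2% hematocrit). Luciferase-reporter P. falciparum; decreased luminescence indicates inhibited growth, aimed at apicoplast-acting delayed death.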
# RE007 growth inh: qHTS Assay for Inhibitors of the HIV-1 protein Vpr | 360,000 compounds, 0.21% hits | Potency, µM (highest dose often 92.2 µM), without a hit: top-dose activity change, negative = less growth, most hits filed as inhibitors | S. pombe RE007 Vpr strain, BacTiter-Glo ATP luminescence, 24 h; active = well fitted falling curve with a large enough effect; inconclusive = small, poorly fitted or top-dose-only effect; inactive = no such curve, though single readings can be large or run the other way; also: % is scaled to controls: 0 for no effect and ±100 for the full control effect; nearly all actives have a fitted effect of over 50% in size
#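 Fission yeast RE007 carrying one integrated HIV-1 vpr copy, seeded at OD 0.01 in PMG+AL medium with 23 nL pinned compound. Grown 24 h at 30 degrees; viability read by BacTiter-Glo luminescence after 5 min.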
# Numbers without * were called inactive; ? = inconclusive; . = no result given; [ ] = dose if it differs, or a comment. Unless noted, calls follow the shape of the full dose curve. Potency is read from the fitted curve at half-maximal effect.
SMILES,Pf growth 48h,SARS PLP yeast,NS1 inh,Pf growth 96h,RE007 growth inh
Cc1nnc(N/N=C/c2cc([N+](=O)[O-])c(N3CCC(C)CC3)cc2N2CCC(C)CC2)n1N,5.9µM*,-19%,-72%,.,6%
CC1(NC(=O)/C=C/c2nc3ccccc3s2)CCS(=O)(=O)C1 (stereo not drawn),-26%,5%,.,?,5%
COc1cc(-c2cc(-c3ccccc3)nc(SCC(=O)Nc3nccs3)c2C#N)cc(OC)c1OC,1.2µM*,1%,3%,?,3%
O=C(Nc1ccnn1C1CCN(Cc2cccc(OCCO)c2)CC1)c1cccc(F)c1,?,-7%,4%,28%,-4%
CC(=O)c1c(C)[nH]c(C(=O)CN2CCN(S(=O)(=O)c3ccc(C(C)C)cc3)CC2)c1C,12µM*,-5%,.,12µM*,6%
CCn1cc(CNC(=O)c2cc(COc3ccc(F)cc3F)on2)cn1,-2%,-1%,5%,-3%,7%
CC(C)N1C(=O)C(Cc2nc3ccccc3c(=O)n2-c2ccccc2)c2ccccc21 (stereo not drawn),9.3µM*,1%,22%,9.3µM*,8%
COc1cc(OC)c(NC(=O)CC2SC(N)=NC2=O)cc1Cl (stereo not drawn),.,.,.,.,15%
CC1CCN(C(=O)COC(=O)C2CCN(S(=O)(=O)c3ccc4c(c3)OCCO4)CC2)CC1,-16%,0%,.,7%,-18%
COc1cccc([C@@H]2Oc3ccc(OC)cc3C(=O)[C@H]2O)c1,-22%,-3%,0%,3.7µM*,-14%
COc1ccc(-n2nc(C(=O)NCC(=O)N3CCCC3)c3ccccc3c2=O)c(OC)c1,17%,0%,8%,38%,6%
Cc1cccc(NC(=O)c2cc(S(=O)(=O)N3CCOCC3)cn2C)c1C,7%,-4%,9%,6.6µM*,-8%
CC(C)n1cnc2c(NCc3ccccc3)cc(Cc3ccc(F)cc3)cc21,10µM*,2%,.,6.6µM*,-19%
O=C(NC1CCCCCC1)C1c2ccccc2C(=O)N1CCCN1CCOCC1 (stereo not drawn),-12%,-9%,-2%,13µM*,-2%
O=C(COC(=O)Cc1ccccc1F)NCCNC(=O)COC(=O)Cc1ccccc1F,-19%,-4%,.,5%,-2%
O=C(C[C@H](c1ccccc1)c1c(O)c2ccccc2oc1=O)c1ccccc1,.,.,6%,.,.
Cc1ccc(O)c(C(=O)c2cnc3c(c2)c(C)nn3C)c1,?,-6%,-8%,8.3µM*,-3%
NNC(=O)CS(=O)(=O)Nc1ncccn1,.,.,-3%,.,.
CCOC(=O)C1CCN(C(=O)CN(c2ccc(OC)cc2)S(=O)(=O)c2c(C)nn(C)c2C)CC1,.,-1%,-6%,7.4µM*,-6%
Cc1c([C@@H](C)C2NC[C@H](C)C[C@@H]2O)ccc2c1C[C@@H]1[C@H]2CC=C2C[C@@H](O)CC[C@@]21C (stereo partly drawn),.,.,-3%,.,.
CN(C)S(=O)(=O)c1ccc(S(=O)(=O)N2CCCC(C(=O)NC3CCCC3)C2)cc1 (stereo not drawn),-5%,1%,17%,1%,1%
CCOc1ccc(S(=O)(=O)N2CCN(C3CC(=O)N(c4cccc(C(C)=O)c4)C3=O)CC2)cc1 (stereo not drawn),.,.,.,.,0%
COc1ccc(/C=N/NC(=O)c2nc(-c3ccccc3)cc(-c3ccccc3)n2)cc1OC,?,-16%,15%,2.3µM*,-9%
CCOc1cc(CN2CCN(CCc3ccccc3)C(CCO)C2)ccc1OC (stereo not drawn),?,0%,-2%,-18%,3%
COc1ccc(C(=O)C2CCCN(C(=O)CCC3=NNC(=O)CC3)C2)c(C)c1 (stereo not drawn),0%,0%,2%,10µM*,-3%
COc1ccc(-c2cc(=O)oc3cc(OC(C)C(=O)NCc4ccccn4)ccc23)cc1 (stereo not drawn),?,4µM*,-34%,?,0%
O=C(c1ccc(CN2CCOCC2)cc1)N1CCC(Cc2ccccc2)CC1,-22%,-5%,-13%,2.9µM*,-15%
